The supplement of paper PMC8975748
Counter-ions that a name gives are not always drawn.

Each molecule was assayed on Saccharomyces cerevisiae BY4741 SeMeCo community (assay: z-score of subpopulation abundance vs DMSO median, subpopulation auxotrophic for HLU; higher = larger share of this subpopulation than in DMSO controls). Conditions: 10 µM; 24 h; SM minimal medium; subpopulation (auxotrophy): HLU.
Experimental: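 Fluorescent four-plasmid SeMeCo (self-establishing metabolically cooperating S. cerevisiae BY4741 community; plasmids pH-mRuby2, pL-mWasabi, pU-eCFP, pM-TagRFP657) was grown 24 h in minimal SM medium with each Selleck FDA-approved drug at 10 µM in 384-well plates. Cells were fixed and imaged by high-content confocal microscopy. For each auxotrophic subpopulation (and the prototroph), a z-score gives the deviation from the DMSO vehicle-control population median.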

| SMILES | z-score of subpopulation abundance |
| --- | --- |
| CCOC(=O)C1=C(C)NC(C)=C(C(=O)OC)C1c1cccc(Cl)c1Cl (stereo not given) [Felodipine] | -3.41 |
| CCC(=O)c1c(O)cc(O)cc1O [Flopropione] | -0.08 |
| Clc1ccc(C(Cn2ccnc2)OCc2ccc(Sc3ccccc3)cc2)c(Cl)c1 (stereo not given) [Fenticonazole Nitrate] | 14.8 |
| Cc1cccc(C)c1NC(=O)C1CCCCN1C (stereo not given) [Mepivacaine HCl] | 0.11 |
| OCc1ccc(Cl)cc1Cl [2,4-dichlorobenzyl alcohol] | 0.04 |
| CN(C)CCC=C1c2ccccc2C(C)(C)c2ccccc21 [Melitracen hydrochloride] | -1.72 |
| CCCCCCCN(CC)CCCC(O)c1ccc(NS(C)(=O)=O)cc1 (stereo not given) [Ibutilide Fumarate] | -0.63 |
| Clc1ccc(C(Cn2ccnc2)OCc2c(Cl)cccc2Cl)c(Cl)c1 (stereo not given) [Isoconazole nitrate] | 2.86 |
| O=C(O)C[C@H](O)C[C@H](O)/C=C/c1c(C2CC2)nc2ccccc2c1-c1ccc(F)cc1 [Pitavastatin Calcium] | 1.38 |
| CN(C)CCC[C@@]1(c2ccc(F)cc2)OCc2cc(C#N)ccc21 [Escitalopram Oxalate] | -0.25 |
| CN[C@@H]1[C@@H](O)[C@@H](O[C@@H]2[C@@H](O)[C@H](O[C@H]3O[C@H](CN)[C@@H](O)[C@H](O)[C@H]3O)[C@@H](N)C[C@H]2NC(=O)[C@@H](O)CN)OC[C@]1(C)O [Isepamicin Sulphate] | -0.42 |
| COc1ccc(C2CNC(=O)C2)cc1OC1CCCC1 (stereo not given) [Rolipram] | -0.57 |
| CC[C@H]1OC(=O)[C@H](C)[C@@H](O[C@H]2C[C@@](C)(OC)[C@@H](O)[C@H](C)O2)[C@H](C)[C@@H](O[C@@H]2O[C@H](C)C[C@H](N(C)C)[C@H]2O)[C@](C)(O)C[C@@H](C)C(=O)[C@H](C)[C@@H](O)[C@]1(C)O [Erythromycin] | 1 |
| Cn1nnnc1SCC1=C(C(=O)O)N2C(=O)[C@@H](NC(=O)[C@H](OC=O)c3ccccc3)[C@H]2SC1 [Cefamandole nafate] | 0.38 |
| CC1(C)S[C@@H]2[C@H](NC(=O)[C@H](N)c3ccccc3)C(=O)N2[C@H]1C(=O)O [Ampicillin Trihydrate] | -0.22 |
| CSc1nc2cc(Cl)c(Oc3cccc(Cl)c3Cl)cc2[nH]1 [Triclabendazole] | 2.64 |
| Cn1c([N+](=O)[O-])cnc1COC(N)=O [Ronidazole] | -0.68 |
| C[C@H]1O[C@@H](O[C@H]2[C@@H](O)C[C@H](O[C@H]3[C@@H](O)C[C@H](O[C@H]4CC[C@@]5(C)[C@H](CC[C@@H]6[C@@H]5C[C@@H](O)[C@]5(C)[C@@H](C7=CC(=O)OC7)CC[C@]65O)C4)O[C@@H]3C)O[C@@H]2C)C[C@H](O)[C@@H]1O [Digoxin] | -0.03 |
| CC(C)c1c(C(=O)Nc2ccccc2)c(-c2ccccc2)c(-c2ccc(F)cc2)n1CC[C@@H](O)C[C@@H](O)CC(=O)O [Atorvastatin] | 1.73 |
| COc1ccc(C(=O)NCc2ccc(OCCN(C)C)cc2)cc1OC [Itopride hydrochloride] | 0.07 |

| SMILES | z-score of subpopulation abundance |
| --- | --- |
| COC(=O)C1=C(C)NC(C)=C(C(=O)OC(C)(C)CN(C)CCC(c2ccccc2)c2ccccc2)C1c1cccc([N+](=O)[O-])c1 (stereo not given) [Lercanidipine] | 0.93 |
| O=C1c2cccc3c2[C@H](CCC3)CN1[C@@H]1CN2CCC1CC2 [Palonosetron] | -0.63 |
| O=C(O[C@H]1CN2CCC1CC2)N1CCc2ccccc2[C@@H]1c1ccccc1 [Solifenacin succinate] | 0.46 |
| CC1(C)S[C@@H]2[C@H](NC(=O)Cc3ccccc3)C(=O)N2[C@H]1C(=O)O [Benzathine penicilline] | -0.11 |
| CC1(C)S[C@@H]2[C@H](NC(=O)[C@H](N)c3ccc(O)cc3)C(=O)N2[C@H]1C(=O)O [Amoxicillin] | 0.39 |
| C=CC[C@@H]1/C=C(\C)C[C@H](C)C[C@H](OC)[C@H]2O[C@@](O)(C(=O)C(=O)N3CCCC[C@H]3C(=O)O[C@H](/C(C)=C/[C@@H]3CC[C@@H](O)[C@H](OC)C3)[C@H](C)[C@@H](O)CC1=O)[C@H](C)C[C@@H]2OC [Tacrolimus (FK506)] | 1.27 |
| CCCCCC(=O)O[C@]1(C(C)=O)CC[C@H]2[C@@H]3CCC4=CC(=O)CC[C@]4(C)[C@H]3CC[C@@]21C [Hydroxyprogesterone caproate] | 0.62 |
| CCCCCNC(=N)N/N=C/c1c[nH]c2ccc(OC)cc12 [Tegaserod Maleate] | 1.26 |
| CN[C@H]1C(=O)N[C@@H]2Cc3ccc(cc3)Oc3cc4cc(c3O[C@@H]3O[C@H](C(=O)O)[C@@H](O)[C@H](O)[C@H]3NC(=O)CCCCCCCCC(C)C)Oc3ccc(cc3Cl)[C@@H](O)[C@@H]3NC(=O)[C@H](NC(=O)[C@@H]4NC(=O)[C@@H](NC2=O)c2cc(cc(O)c2Cl)Oc2cc1ccc2O)c1ccc(O)c(c1)-c1c(O[C@H]2O[C@H](CO)[C@@H](O)[C@H](O)[C@@H]2O)cc(O)cc1[C@@H](C(=O)NCCCN(C)C)NC3=O [Dalbavancin] | 2.43 |
| C#C[C@]1(O)CC[C@H]2[C@@H]3CCC4=Cc5oncc5C[C@]4(C)[C@H]3CC[C@@]21C [Danazol] | -0.45 |
| Oc1cccc(O)c1 [Resorcinol] | 0 |
| C(=C\c1ccccc1)/CN1CCN(C(c2ccccc2)c2ccccc2)CC1 [Cinnarizine] | 1.32 |
| CC(C)Cc1ccc(C(C)C(=O)O)cc1 (stereo not given) [Ibuprofen Lysine] | -1.49 |
| NC[C@H]1O[C@H](O[C@H]2[C@H](O)[C@@H](O[C@H]3O[C@H](CO)[C@@H](O)[C@H](N)[C@H]3O)[C@H](N)C[C@@H]2N)[C@H](O)[C@@H](O)[C@@H]1O [Kanamycin sulfate] | 0.63 |
| Clc1ccc(CSC(Cn2ccnc2)c2ccc(Cl)cc2Cl)cc1 (stereo not given) [Sulconazole Nitrate] | 7.54 |
| CCN(CC)C(=O)N1CCN(C)CC1 [Diethylcarbamazine citrate] | -0.06 |
| C=C[C@]1(C)C[C@@H](OC(=O)CSC(C)(C)CNC(=O)[C@H](N)C(C)C)[C@]2(C)[C@H](C)CC[C@]3(CCC(=O)[C@H]32)[C@@H](C)[C@@H]1O [Valnemulin HCl] | 1.01 |
| C[C@]12CC[C@@H]3c4ccc(O)cc4CC[C@H]3[C@@H]1CC[C@@H]2OC(=O)CCC1CCCC1 [Estradiol Cypionate] | 0 |
| OCCN1CCN(CC/C=C2/c3ccccc3Sc3ccc(C(F)(F)F)cc32)CC1 [Flupenthixol dihydrochloride] | 0.47 |
| C#C[C@]1(O)CC[C@H]2[C@@H]3CCC4=CCCC[C@@H]4[C@H]3C(=C)C[C@@]21CC [Desogestrel] | 0.73 |
